In PubChem BioAssay AID1159580 (chemical genetic matrix, 2015):
The campaign covered roughly 5,500 compounds. About 2,000 (36%) were called active. Not shown: some 18% with an inconclusive outcome. Rule as the data show it: active = normalized growth mostly below about 0.91 (no sharp cut-off); inconclusive = no clear call, values can overlap the other calls; inactive = mostly above about 0.92. The list shows a part of the results.

Test: chemical genetic growth profiling, strain panel (AID 1159580);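 also: tested at 20 µM; growth read once vehicle control cultures reached saturation at 30 °C; 1 = growth at the plate median or of vehicle wells; lower values mean less growth of the strain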
Conditions: growth OD

Measured: normalized growth

COC(OC)c1cc(=O)[nH]c(=S)[nH]1
inactive: S. cerevisiae deletion strains, locus YAL013W, strain DEP1, stronger effect = lower value 1.01 | S. cerevisiae deletion strains, locus YBR229C, strain ROT2, stronger effect = lower value 1.02 | S. cerevisiae deletion strains, locus YDL101C, strain DUN1, stronger effect = lower value 1 | S. cerevisiae deletion strains, locus YDL134C, strain PPH21, stronger effect = lower value 1.02 | S. cerevisiae deletion strains, locus YDR150W, strain NUM1, stronger effect = lower value 0.918 | S. cerevisiae deletion strains, locus YEL061C, strain CIN8, stronger effect = lower value 1.04 | S. cerevisiae deletion strains, locus YGR078C, strain PAC10, stronger effect = lower value 1.03 | S. cerevisiae deletion strains, locus YHR030C, strain SLT2, stronger effect = lower value 1.06 | S. cerevisiae deletion strains, locus YHR087W, strain rtc3, stronger effect = lower value 1.01 | S. cerevisiae deletion strains, locus YJL187C, strain SWE1, stronger effect = lower value 1.02 | S. cerevisiae deletion strains, locus YJR043C, strain POL32, stronger effect = lower value 1.01 | S. cerevisiae deletion strains, locus YJR075W, strain HOC1, stronger effect = lower value 1.01 | S. cerevisiae deletion strains, locus YLR039C, strain RIC1, stronger effect = lower value 1.07 | S. cerevisiae deletion strains, locus YLR058C, strain SHM2 (second series), stronger effect = lower value 1.01 | S. cerevisiae deletion strains, locus YLR085C, strain ARP6, stronger effect = lower value 1.11 | S. cerevisiae deletion strains, locus YLR262C, strain YPT6, stronger effect = lower value 1.03 | S. cerevisiae deletion strains, locus YML094W, strain GIM5, stronger effect = lower value 1.02 | S. cerevisiae deletion strains, locus YMR219W, strain ESC1, stronger effect = lower value 1.01 | S. cerevisiae deletion strains, locus YMR263W, strain SAP30, stronger effect = lower value 1.03 | S. cerevisiae deletion strains, locus YMR307W, strain GAS1, stronger effect = lower value 1.12 | S. cerevisiae deletion strains, locus YNL153C, strain GIM3, stronger effect = lower value 1.01 | S. cerevisiae deletion strains, locus YNL298W, strain CLA4 (second series), stronger effect = lower value 1.08 | S. cerevisiae deletion strains, locus YNL322C, strain KRE1, stronger effect = lower value 1.01 | S. cerevisiae deletion strains, locus YNR030W, strain Alg12, stronger effect = lower value 1.02 | S. cerevisiae deletion strains, locus YPL055C, strain LGE1, stronger effect = lower value 0.935 | S. cerevisiae deletion strains, locus YPL241C, strain CIN2, stronger effect = lower value 0.913 | S. cerevisiae deletion strains, locus YPR135W, strain CTF4, stronger effect = lower value 1.03 | S. cerevisiae strains, strain wild type, stronger effect = lower value 1.01
